CYP2C19 inhib = inhibitors of human CYP2C19 | CYP2C19 Supersomes, luciferin-H EGE luminescence, 30 min | actives 21% (n = 96,000) | inhibition, % at 5 µM | P33261;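 active = CYP2C19 inhibition above a set limit at 5 µM in the primary screen, cut at about 50% in these data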;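 also: plate controls were negative control wells for no effect and 2.5 mM tranylcypromine positive control for full effect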
CYP2C9 activ = CYP2C9 (human) activation | P11712 | recombinant CYP2C9, luciferin-H conversion, luminescence; hits give high values; factor 1 = untreated enzyme, 0 = blocked | activation factor at 5 µM | actives 1.4% (n = 96,000);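 active = activation factor of 2 or more for CYP2C9 at a 5 µM dose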;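 also: 0 = sulfaphenazole-blocked wells and 1 = vehicle-only wells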
Target sequence (P11712 whole entry, looked up): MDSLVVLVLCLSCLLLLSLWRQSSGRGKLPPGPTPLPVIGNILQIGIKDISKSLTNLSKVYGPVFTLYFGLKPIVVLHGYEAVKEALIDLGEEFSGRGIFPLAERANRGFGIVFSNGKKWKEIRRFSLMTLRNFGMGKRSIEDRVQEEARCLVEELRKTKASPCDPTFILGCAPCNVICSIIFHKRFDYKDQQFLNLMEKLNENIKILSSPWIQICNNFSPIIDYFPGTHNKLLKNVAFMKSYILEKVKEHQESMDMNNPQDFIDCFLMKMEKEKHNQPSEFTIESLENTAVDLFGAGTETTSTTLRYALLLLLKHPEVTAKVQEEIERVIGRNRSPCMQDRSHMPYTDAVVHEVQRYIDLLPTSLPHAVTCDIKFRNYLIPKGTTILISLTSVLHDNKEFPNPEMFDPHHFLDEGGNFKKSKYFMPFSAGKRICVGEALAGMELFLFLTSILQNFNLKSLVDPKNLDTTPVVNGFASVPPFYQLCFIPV
PTK2B oligo ant = antagonists of human Pyk2 oligomerization | z-score (the deposit names both 25 µM and 10 µM) | actives 0.83% (n = 99,000) | Q14289 | AID 1347419 | Q293 cells, Pyk2 FERM NanoBiT luminescence; hits give low values;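 active = Z-score of -3 or lower, scaled per plate to the spread of control and sample wells; inactive = z-score above -3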;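 also: negative z-score means lost luminescence so less FERM oligomerization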
CYP2C19 activ = increases human CYP2C19 enzyme activity. recombinant CYP2C19, luciferin-H EGE luminescence; hits give high values; 0 = fully inhibited enzyme, 1 = untreated enzyme. activation factor at 5 µM. 96,000 tested, under 10 active;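 active = activation factor of at least 2 at 5 µM in the primary screen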;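 also: 0 = wells with 2.5 mM tranylcypromine and 1 = vehicle-only wells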
CYP2C9 inh = human CYP2C9 inhibition; inhibition, % at 5 µM; CYP2C9 Supersomes, luciferin-H conversion, luminescence; AID 777; actives 20% (n = 96,000);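 active = blocking of liver enzyme CYP2C9 beyond about 50% at 5 µM, limit read from the data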
Numbers without * were called inactive; / = no result shown. Rows were chosen to be rich in hits. Some 28% of all compounds tested hit in one or more screens of this group.

SMILES	CYP2C19 inhib	CYP2C9 activ	PTK2B oligo ant	CYP2C19 activ	CYP2C9 inh
Clc1ccc(CNCCC2=CCCCC2)cc1	100.4*	0.8	-0.31	0	21.7
O=C(O)C1C2C=CC3(CN(Cc4ccncc4)C(=O)C13)O2 (stereo not drawn)	/	/	2.74	/	/
COc1ccc(Cn2c(SCc3cc(C)ccc3C)nc3cc(OC)c(OC)cc3c2=N)cc1	36.8	0.4	-0.36	0.6	56.4*
COc1cc2cc(C(c3nnnn3C(C)(C)C)N3CCC(C)CC3)c(=O)[nH]c2cc1OC (stereo not drawn)	15.4	0.7	0.56	0.8	32.7
Clc1cccc(Cl)c1COn1nnc2ccccc21	49.0	0.7	-0.73	0.5	30.5
O=C(O)CCCCCNCc1ccncc1	-13.0	1	-0.32	1.1	-4.0
COc1ccc(C(=O)NC(Cc2ccccc2)c2ccc3c(c2)OCCCO3)cc1 (stereo not drawn)	21.3	0.4	-0.4	0.8	56.7*
COc1ccc(NC(=O)c2ccc(Br)o2)c([N+](=O)[O-])c1	5.2	1.1	-0.59	0.9	-6.0
C=C(C)CSc1nnc(-c2cc(OC)c(OC)c(OC)c2)n1N	21.6	0.7	-0.27	0.8	28.0
N#CCCN1CCN(S(=O)(=O)c2ccc3c(c2)OCCCO3)CC1	81.7*	0.9	1.07	0.2	8.1
Cc1ccc(NC2=NCCCCC2)cc1	4.6	0.8	-0.04	1	20.4
CC(C)(NC(=O)N1CCOCC1)c1cccc(C(C)(C)NC(=O)N2CCOCC2)c1	/	/	0.53	/	/
Cc1nnc(SCCC(=O)Nc2ccc(F)cc2)s1	16.8	1	0.16	0.8	-1.1
CC(C)(C)C(=O)Nc1nc(-c2ccc3c(c2)OCO3)cs1	92.5*	0.1	-0.35	0.1	94.5*
CCn1c(SCC(N)=O)nc2sc3c(c2c1=O)CCCC3	13.5	0.4	0.09	0.9	55.3*
O=C(c1ccccc1)c1ccc(N2CCOCC2)c(F)c1	66.7*	0.9	-0.58	0.3	8.9
COc1ccc(Cn2c(CCC(=O)Nc3ccccc3)nc3cccnc32)cc1	20.7	1	-1.49	0.8	-2.9
O=C(O)C1CCCN1S(=O)(=O)c1cccs1 (stereo not drawn)	31.9	0.9	/	0.7	10.0
COc1ccc(CCNC(=O)c2c(O)c3c([nH]c2=O)CCCC3)cc1	19.4	0.6	3.94	0.8	38.1
CCOC(=O)CCn1c(=O)c2c(nc(Br)n2Cc2ccccc2)n(C)c1=O	60.0*	0.6	0.28	0.4	40.8
CCOC(=O)c1c(N)sc(C(=O)Nc2ccc3c(c2)OCO3)c1C	97.6*	0.2	0.04	0	84.4*
O=C(CCN1CCC(c2ccccc2)C1)c1ccc2c(c1)OCCO2 (stereo not drawn)	-5.0	1.3	/	1.1	-30.0
COc1nc(/C(N)=N/O)nc(N2CCCCC2)n1	-13.3	1.1	-0.05	1.1	-8.1
CCCn1c(=O)c2ccccc2n2c(SCCOc3ccccc3F)nnc12	55.8*	0.5	0.65	0.4	46.2
COc1cc(C=O)ccc1OCCSc1ccc(C)cc1	85.0*	0.3	-0.31	0.2	67.7*
SMILES	CYP2C19 inhib	CYP2C9 activ	PTK2B oligo ant	CYP2C19 activ	CYP2C9 inh
CC(C)Cn1c(-c2ccco2)n[nH]c1=S	15.7	1	-0.29	0.8	-3.9
CCOC(=O)CC(NC(=O)c1cccs1)c1ccc(OCC)cc1 (stereo not drawn)	51.8*	0.3	-1.68	0.5	65.4*
COc1cc(C)c(N(C(C)=O)c2ccccc2)c(C)c1	61.3*	0.7	0.28	0.4	31.0
CC1CN=C(c2cccn2Cc2ccc(F)cc2Cl)O1 (stereo not drawn)	42.1	1	0.12	0.6	2.4
CC(=O)Nc1cc(S(=O)(=O)Nc2cccc(C)c2)c(C)cc1C	64.9*	1.6	0.25	0.4	-56.5
COc1ccc(Cn2nnnc2C(c2cccs2)N2CCOCC2)cc1 (stereo not drawn)	86.3*	0.4	0.58	0.1	55.9*
COc1ccc2c(c1)C(C1C(=O)CCCC1=O)c1ccccc1O2 (stereo not drawn)	3.1	0.4	-1.54	1	64.1*
COc1ccccc1CNC(=O)CCN1C(=O)COc2ccccc21	50.0*	1.7	1.63	0.5	-65.1
Cn1c(=O)c2c(nc(CN3CCN(c4ccccc4)CC3)n2Cc2c(F)cccc2Cl)n(C)c1=O	27.3	0.7	0.06	0.7	29.0
O=C(CCc1ccccc1)Nc1ccccc1F	76.4*	0.8	0.49	0.2	24.7
COc1ccc(S(=O)(=O)N(CC(=O)Nc2ccc3c(c2)OCO3)c2ccccc2OC)cc1	5.8	0.3	-1.55	0.9	71.8*
COc1ccc(Oc2ncnc3c2oc2ccc(Br)cc23)cc1	11.0	1	2.85	0.9	3.0
CN(C(=O)c1ccncc1)c1nnc(-c2ccccn2)s1	81.2*	0	0.12	0.2	98.6*
CCC(Sc1nnnn1C)C(=O)Nc1ccc(C(C)=O)cc1 (stereo not drawn)	28.7	0.8	-0.4	0.7	20.8
CCOC(=O)c1c(C)nc2sc3c(c2c1-c1ccc(OC)cc1)NC(c1ccccc1)NC3=O (stereo not drawn)	/	/	-0.53	/	/
CN(C)S(=O)(=O)c1cccc(NC(=O)c2cc3ccccc3o2)c1	21.0	0.4	-0.74	0.8	61.2*
O=C(c1ccco1)c1cn[nH]c1-c1ccc(Cl)cc1O	92.1*	0.5	-2	0.1	50.8*
CCCSc1nnc2n(C)c(=O)c3c4c(sc3n12)CCC4	53.4*	0.4	0.14	0.5	61.1*
O=C1C(Cl)=C(NCC2CCCO2)C(=O)N1Cc1ccccc1 (stereo not drawn)	59.8*	1.6	0.25	0.4	-62.3
CCN(CC)C(=O)CSc1nc2ccccc2c(=O)n1CC	15.3	0.7	0.14	0.8	30.8
CCOC(=O)C(NC(C)=O)C(OC(C)=O)c1cccc([N+](=O)[O-])c1 (stereo not drawn)	5.0	1	0.54	0.9	0.0
Cc1ccc(Nc2ccc([N+](=O)[O-])nc2[N+](=O)[O-])cc1	9.9	1.1	0.26	0.9	-11.1
CCOC(=O)Nc1sc(=S)n(C)c1C	/	/	-0.48	/	/
O=C(Cc1ccccc1)NCc1ccc2c(c1)OCO2	94.7*	0.5	-0.14	0.1	53.6*
CCOC(=O)CN1C(=O)C(O)=C(C(C)=O)C1c1ccccc1 (stereo not drawn)	8.2	0.9	0.68	0.9	8.5
CN(C)Cc1c(O)ccc2oc(Cc3ccccc3)cc12	72.4*	0.8	0.12	0.3	22.9

High-throughput results: PubChem, Sanford-Burnham Center for Chemical Genomics
